# Assay results as given in PubChem BioAssay (NCI).
# Compounds without any hit were thinned out: in the full panel of roughly 79,000, 15% have a hit. A number with no mark means an inactive call. Activity calls are given as the source filed them. Cut-off read from the data, not from the text of the source: active = growth inhibition above about 70%; inactive = the rest.
# Assay: NCI Yeast Anticancer Drug Screen. Data for the sgs1 mgt1 strain (AID 161);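 note: 0% = growth of cultures given vehicle only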
# Conditions: S. cerevisiae sgs1 mgt1 strain, at 50.0 µM (retest, dose inferred, filed as 5.0), active compounds read high
# How it was run: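 Inhibition of yeast growth, normalised to vehicle-treated controls, is reported for a strain bearing genetic alterations in DNA damage repair.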
row,Structure (SMILES),growth inhibition
1,Cc1[nH]nc(C(=O)N(C)C)c1N=NN(C)C,88% (active)
2,CSc1c(S(C)=O)c2ccccc2n1C (stereo not given),11%
3,CN(C)c1ccc(C=Nc2cnc3ccccc3c2)cc1,-1%
4,CCCCCCCCCCCCCCCc1nc(SCC(=O)O)n[nH]1,54%
5,Cc1ccc(S(=O)(=O)Oc2c([N+](=O)[O-])cc(C)cc2[N+](=O)[O-])cc1,21%
6,CCOC(=O)c1c(Cl)nnc(-c2ccccc2)c1-c1ccccc1,98% (active)
7,Cc1cc(O)c(C=NC(=S)C(N)=S)c(=O)o1,46%
8,C/C(=N\NC(=S)NC(C)(C)C)c1ccccn1,99% (active)
9,S=C(Nc1ccc(Br)c(Cl)c1)SCc1ccc2c(c1)OCO2,98% (active)
10,CC(=O)Nc1ccc(S(=O)(=O)N/N=C/c2cc(I)cc([N+](=O)[O-])c2O)cc1,69%
11,CCCC(O)CNCc1ccc(N(C)C)cc1 (stereo not given),-29%
12,CC(=O)Nc1nnc(-c2coc3ccccc3c2=O)s1,-3%
13,COc1ccc(CSC(=S)Nc2ccc(Cl)c(C(F)(F)F)c2)cc1,49%
14,CC(=O)Sc1ccc(Br)cc1,60%
15,O=C(CNc1cccc(Cl)c1)Nn1c(-c2ccccc2)nc2ccccc2c1=O,59%
16,Cc1ccc(S(=O)(=O)c2cc(O)c(O)c3ccc(Br)cc23)cc1,98% (active)
17,Fc1cccc2c1cc1ccc3cccc4ccc2c1c34,-14%
18,COC1=C(/C(=N/Nc2ccc([N+](=O)[O-])cc2[N+](=O)[O-])c2ccccc2)COC1=O,-7%
19,CCOC(=O)c1cnccc1CC1(C#N)c2ccccc2C=CN1C(=O)c1ccccc1 (stereo not given),67%
20,CCCCNc1ccc(-c2c(N)nc(N)nc2CC)cc1[N+](=O)[O-],15%
21,O=C(NC1CCN(Cc2ccccc2)CC1)c1cccc(I)c1,73% (active)
22,O/N=C1/CC2CCCc3ccc4cccc1c4c32 (stereo not given),15%
23,CC(C)c1cc(O)c2c(c1O)C1CC3C(C)(C)CCC[C@]23C(=O)O1 (stereo not given in full),76% (active)

# Same assay, conditions: S. cerevisiae sgs1 mgt1 strain, at 50.0 µM, active compounds read high
row,Structure (SMILES),growth inhibition
1,Oc1ccccc1N=CC1CCCCC1,28.4%
2,CC(O[Si](c1ccccc1)(c1ccccc1)C(C)(C)C)[C@H](NC(=O)OC(C)(C)C)C(=O)O[Si](c1ccccc1)(c1ccccc1)C(C)(C)C (stereo not given in full),92.8% (active)
3,Cn1c(=O)c2c3oc(=O)cc(O)c3c(=O)n3c4ccccc4n(c1=O)c23,45%
4,CCCCCCCCCCCCCCC(O)C(=O)O (stereo not given),33%
5,O=[N+]([O-])c1cc(I)cc(/C=N/NS(=O)(=O)c2ccc(F)cc2)c1O,89.5% (active)
6,CCC/C=C1/OC(=O)C2=C[C@H]3CC[C@]21[C@]1(OC(=O)C2=C1CCC=C2)[C@H]3CCC,87.8% (active)
7,C=C(CC)C[C@@H]1C[C@]2(C(=O)OC)c3[nH]c4ccccc4c3CCN2C1=O,58.4%
8,Cc1ccc(N2C(=O)C(Cl)=C(Cl)C2=O)cc1,99.5% (active)
9,COc1cc2c(cc1O)CCCCC2,6.9%
10,CC(C)Cc1cc(O)cc2ccccc12,98.5% (active)
11,CCN(CC)Cc1cc(Nc2c3ccccc3nc3c4ccccc4n(C)c23)ccc1O,30.2%
12,CC(=O)Nc1ccc(-c2csc(Nc3ccnc4cc(Cl)ccc34)n2)cc1,72.8% (active)
13,NNc1ccccc1F,97.8% (active)
14,O=C(O)C1(Cc2ccc3c(c2)CCC3)Cc2ccccc2C1=O (stereo not given),87.5% (active)
15,c1cc2cc(Cc3ccc4[nH]ccc4c3)ccc2[nH]1,13%
16,COc1cc(C(c2cc3c(cc2O)OCO3)N2CCOCC2)ccc1O (stereo not given),73% (active)
17,Cc1c(N)nc(C2CC(=O)N2CC(N)C(N)=O)nc1C(=O)NC(C(=O)NC(C)C(O)C(C)C(=O)NC(C(=O)NCCc1nc(-c2nc(C(=O)NCCNCC(C)O)cs2)cs1)C(C)O)C(OC1OC(CO)C(O)C(O)C1OC1OC(CO)C(O)C(OC(N)=O)C1O)c1cnc[nH]1 (stereo not given),93.3% (active)
18,Cc1[nH]nc(C(=O)N(C)C)c1N=NN(C)C,82% (active)
19,CSc1c(S(C)=O)c2ccccc2n1C (stereo not given),-22.2%
20,CN(C)c1ccc(C=Nc2cnc3ccccc3c2)cc1,-3.05%
21,CCCCCCCCCCCCCCCc1nc(SCC(=O)O)n[nH]1,74.2% (active)
22,Cc1ccc(S(=O)(=O)Oc2c([N+](=O)[O-])cc(C)cc2[N+](=O)[O-])cc1,98.2% (active)
